Screening data as filed in PubChem.
PINK1 modulator: PINK1 expression modulation | PINK1 immunofluorescence, high-content cytometry, 24 h | Potency, µM (highest dose often 76.6 µM), inactives show at the top dose activation (PINK1 increase), hits mostly activators | hit rate 0.2% among 410,000 | AID 624263; active = well fitted activation curve with a large enough effect; inconclusive = small, poorly fitted or top-dose-only effect; cell line not stated here; also: % of control where 0% means no effect; nearly all actives have a fitted effect of over 65% in size
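Stable cell line treated 24 h with compounds at 5 concentrations (CCCP controls), then fixed and immunostained for PINK1 plus nuclear and cell stains; PINK1 immunofluorescence quantified by laser-scanning microplate cytometry.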
Epigenetic reg: derepresses silenced GFP reporter in murine cells. murine LDR cells, GFP reporter derepression, 30 h. Potency, µM (doses to about 53.9 µM), for inactives: at the top dose GFP activation, actives largely listed as activators. hit rate 0.2% among 280,000; also: % of control where 0% means no effect; nearly all actives have a fitted effect of over 60% in size
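Reporter derepression read as number of fluorescent GFP-positive objects, 20-120 um in size, counted by laser-scanning cytometer. Mouse LDR line with an epigenetically silenced CMV-GFP locus; compound incubation 30 h, 37 C.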
Nrf2 ARE act: activates Nrf2 signaling; hit rate 0.31% among 410,000; AID 624171; Potency, µM (top dose mostly 46.1 µM), for inactives: at the highest dose activation, actives largely listed as activators; AREc32 ARE-luciferase reporter (MCF7-derived line), luminescence, 24 h; also: % of control where 0% means no effect; nearly all actives have a fitted effect of over 65% in size
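ARE activation measured as luciferase luminescence (Steady-Glo, 30 min RT) in AREc32_Fluc cells after 24 hr compound exposure at 37 deg C, 5% CO2; cells seeded overnight at 1000/well in OPTI-MEM, 5% FBS.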
A549 tox: kills or reduces viability of A549 cells in Nrf2 counter-screen; hit rate 0.16% among 390,000; Potency, µM (series often up to 46 µM), for inactives: at the highest dose activity change, negative = cytotoxicity, usual class: inhibitors; A549 ARE-Fluc cells, CellTiter-Fluor viability, 18-24 h; also: % is scaled to controls: 0 for no effect and ±100 for the full control effect
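Cytotoxicity counterscreen: CellTiter-Fluor fluorescence was measured in A549 ARE_Fluc cells after 18-24 h of compound exposure in a concentration series. The subsequent BugLite luminescent read reports ARE-luciferase activity.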
Nrf2 inh: blocks Nrf2 signaling | AID 504444 | A549 ARE-Fluc reporter, luciferase luminescence, 18-24 h | Potency, µM (doses to about 46 µM), for inactives: top-dose activity change, negative = inhibition, usual class: inhibitors | hit rate 2.1% among 360,000; also: % is scaled to controls: 0 for no effect and ±100 for the full control effect; nearly all actives have a fitted effect of over 60% in size
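Nrf2 activity is the BugLite luminescence, read 15 min after reagent at room temperature, following CellTiter-Fluor cytotoxicity readout (30 min, 37C). Compound titrations were applied for 18-24 h to 5000 A549 ARE_Fluc cells/well in 5% FBS OPTI-MEM.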
The depositor's hits bear a star; ? = inconclusive; . = no result shown; [ ] = dose if it differs, or a comment. Only some compounds are listed: those with a hit (about 2.4% of all), similar ones and a draw of the others. Unless noted, calls follow the shape of the dose curve; as a rule, active = well fitted curve in the direction sought with a large enough effect; inconclusive = small, poorly fitted or top-dose-only effect, or another doubt; inactive = no such curve, though single readings can be large; an effect the other way counts as inactive or inconclusive. Potency is read from the fitted curve at half-maximal effect.

SMILES	PINK1 modulator	Epigenetic reg	Nrf2 ARE act	A549 tox	Nrf2 inh
O=C(NC1CCC(n2cc(C(=O)NC3CC3)nn2)CC1)C(=O)c1ccccc1 (stereo unspecified)	0%	.	.	.	.
Cc1cccc(-n2c(SCC(=O)N3CC(=O)Nc4ccccc43)nc3ccccc3c2=O)c1	0%	-2%	3%	-7%	?
CCCCN1/C(=C/c2cccc[n+]2C)Sc2cc(NC(C)=O)ccc21	1%	.	-1%	-2%	0%
N#C/C(=C\c1ccc[nH]1)C(=O)Nc1ccccc1Cl	2%	.	?	7%	9%
CC1CCc2onc(C(=O)N3CCN(c4ccc(Cl)cc4)CC3)c2C1 (stereo unspecified)	?	3%	0%	-4%	21µM*
O=C(/C=C/c1ccccc1[N+](=O)[O-])N1CCc2ccccc2C1	0%	.	8.9µM*	0%	23%
CCn1c(COc2cc(C)cc(C)c2)nnc1SCC(=O)N1CCN(c2ccccc2)CC1	15%[38.3 µM]	-2%	0%	-10%	?
CCOC(=O)c1ccc(NS(=O)(=O)c2ccc3c(c2)n(C)c(=O)n3C)cc1	2%	0%	5%	11%	21µM*
COc1ccc(C(=O)Nc2cccc(-c3cn4ccsc4n3)c2)c(OC)c1	2%	2%	3%	0%	.
COC(=O)C1=C(C)NC2=C(C(=O)CCC2)C1c1cn(Cc2ccc(Cl)cc2Cl)nc1-c1ccccc1 (stereo unspecified)	-1%	-2%	-1%	?	26µM*
O=C(Cn1ncc2c(=O)oc3ccccc3c21)NCc1ccc(Cl)cc1	1%	-2%	-1%	3%	-6%
C=C1C(=O)CC2=C1[C@](Cc1ccc(F)cc1)(C(=O)OC)N(C(=O)c1ccccc1)C2	7%	.	?	.	.
CCCCC(=O)/C=C/n1c(=S)oc2ccccc21	2%	1%	10µM*	-4%	?
Cc1ccc(NS(=O)(=O)c2cc3c(cc2/C=C/c2ccccc2)NC(=O)CO3)cc1C	.	.	.	1%	4%
O=C(Nc1ccncc1)c1cncc(Br)c1	-2%[38.3 µM]	0%	-1%	-4%	-22%
CCN(CC)CCNc1ccc(CO)c2sc3ccccc3c(=O)c12	-1%	12%	0%	16µM*	6.5µM*
N#Cc1ccc(OCC(=O)N2CCN(S(=O)(=O)c3ccc(Cl)s3)CC2)cc1	-1%	.	0%	-12%	23µM*
CC[n+]1ccnc2ccccc21	0%	.	.	.	.
COc1cccc(C(=O)NC2CC3CCCC(C2)N3CC(=O)Nc2ccccc2C(F)(F)F)c1 (stereo unspecified)	4%	.	2%	2%	?
Cc1cc(OC(C)C(=O)Nc2ccncc2)ccc1Cl (stereo unspecified)	-1%	.	-1%	-3%	18µM*
COc1ccc(-c2ccc3ncnc(N(C)Cc4csc(C)n4)c3c2)cc1OC	.	.	.	-15%	3.7µM*
COC(=O)NNC(=O)c1ccc(Cl)cc1Cl	2%	0%	0%	-11%	7%
O=C(NCc1ccco1)c1ccc(Cl)c(S(=O)(=O)N2CCc3ccccc32)c1	2%	1%	3%	2%	23µM*
COc1ccc(C(=O)Nc2nc3cc4c(cc3s2)OCCO4)c(OC)c1	2%	2%	4%	-4%	21µM*
CC(=O)c1c(N2CCN(Cc3ccccc3)CC2)nc(=S)n(Cc2ccccc2)c1C	19%	-1%	1%	?	21µM*
SMILES	PINK1 modulator	Epigenetic reg	Nrf2 ARE act	A549 tox	Nrf2 inh
COc1ccc(NC(=O)C#Cc2ccccc2)cc1OC	-1%	.	12%[9.22 µM]	-8%	8.2µM*
COc1ccc(/C=C2\SC(=S)N(CCC(=O)NC3=NCCS3)C2=O)cc1OC	8%	13%	-2%	-5%	-17%
COc1ccc(C(=O)Nc2cccc(-c3nnc(-c4ccco4)o3)c2)cc1	-2%	0%	-1%	?	?
COc1cccc(CN2C(=O)NC(C)(C3CCN(Cc4cc(F)cc(F)c4)CC3)C2=O)c1OC (stereo unspecified)	0%	.	.	.	.
CC1(C)OB(c2cnc(C#N)nc2)OC1(C)C	0%	.	.	.	.
COc1ccc(N/C=C\C(=O)c2ccc(Br)cc2)cc1OC	40µM*	?	3%	-12%	3%
COc1ccc(Cc2c(-c3ccccc3)nc3ccc(Br)cn23)c(C)c1	32µM*	.	-1%	.	.
O=[N+]([O-])c1ccc(N/N=C/c2c[nH]c3ccccc23)c(S(=O)(=O)Nc2ccc(Cl)cc2)c1	?	?	0%	21µM*	15µM*
O=C(c1ccco1)N(Cc1cc2cc3c(cc2nc1N1CCOCC1)CCC3)CC1CCCO1 (stereo unspecified)	0%	.	.	.	.
Oc1cccc(/C=C/c2ccc3cccc(O)c3n2)c1	-2%	.	4.5µM*	-3%	-4%
O=Cc1sc(Nc2ccccc2)nc1Cl	4%	1%	14µM*	3%	9%
Cc1ccccc1-c1nnc(-c2cccs2)o1	1%	5%	11µM*	3%	99%
COC1=C(C)C(=O)C2=C(C1=O)C1C3CC4=C(C(=O)C(OC)=C(C)C4=O)C(CNC(=O)C(C)=O)N3C(C#N)C(C2)N1C (stereo unspecified)	-6%	.	-2%	9.2µM*	0.58µM*
CC(C)C(NS(C)(=O)=O)c1nnc2n1CCN(Cc1ccc(Cl)cc1)CC2 (stereo unspecified)	2%	.	.	.	.
N=c1c2ccccc2nnn1-c1ccccc1[N+](=O)[O-]	0%	.	14µM*	4%	0%
CCc1cc(CNC(=O)c2ccc3nc(Cc4ccc(OC)c(OC)c4)oc3c2)on1	0%	.	2%	-9%	21µM*
COCc1cc(=O)[nH]c(Nc2nc3ccc(C)cc3o2)n1	0%	16%	13µM*	?	?
C=C(/C=C/c1ccc(N(C)C)cc1)c1nc2ccccc2s1	10µM*	.	.	.	.
N#Cc1c(-c2cccs2)cc(-c2ccccn2)nc1N	5%	?	7.9µM*	1%	.
Clc1ccc(CN(CC2CCCO2)C(c2cccs2)c2nnnn2C2CCCC2)cc1 (stereo unspecified)	7%	-1%	0%	-26%	12µM*
O=[N+]([O-])c1ccc(N2CCN(Cc3cccc([N+](=O)[O-])c3)CC2)cc1	2%	.	1%[9.22 µM]	?	21µM*
Cc1nc(Nc2ccccc2O)c2oc3ccccc3c2n1	0%	.	19%	10%	7%
Cc1ccc(NC(=O)COC(=O)c2c(-c3ccccc3)noc2C)cc1	0%	.	3%	-6%	?
O=C(NCc1cccnc1)c1cnn(-c2ncc3c(n2)-c2ccccc2CCC3)c1C1CC1	0%	.	.	.	.
Cc1cccc(CCNC(=O)c2cc3ccccn3n2)c1	0%	-1%	1%	3%	?
CC(C)(C)NC(=O)C[C@H]1C[C@H](C(=O)N2CCCCC2)[C@@]2(C)c3[nH]c4ccc(Cl)cc4c3CCN2C1=O	-1%	.	0%	?	16µM*
COc1ccc(C(=O)Nc2ccc(-c3nc4cc(C)ccc4o3)c(O)c2)cc1	0%	0%	6%	-2%	?
